Laboratory results: ChEMBL document CHEMBL1961873, “Compounds: GSK PKIS; Assays: Nanosyn kinase panel” (2012)
Several values for one entry are separate records, joined by “and”; a condition that tells them apart may be missing. Equal entries are not always repeated.

Legend:
[1] = molecular target: T1, Tyrosine-protein kinase receptor TYRO3 (Homo sapiens) (UniProt Q06418); details: at 1 µM
T1 sequence (whole entry): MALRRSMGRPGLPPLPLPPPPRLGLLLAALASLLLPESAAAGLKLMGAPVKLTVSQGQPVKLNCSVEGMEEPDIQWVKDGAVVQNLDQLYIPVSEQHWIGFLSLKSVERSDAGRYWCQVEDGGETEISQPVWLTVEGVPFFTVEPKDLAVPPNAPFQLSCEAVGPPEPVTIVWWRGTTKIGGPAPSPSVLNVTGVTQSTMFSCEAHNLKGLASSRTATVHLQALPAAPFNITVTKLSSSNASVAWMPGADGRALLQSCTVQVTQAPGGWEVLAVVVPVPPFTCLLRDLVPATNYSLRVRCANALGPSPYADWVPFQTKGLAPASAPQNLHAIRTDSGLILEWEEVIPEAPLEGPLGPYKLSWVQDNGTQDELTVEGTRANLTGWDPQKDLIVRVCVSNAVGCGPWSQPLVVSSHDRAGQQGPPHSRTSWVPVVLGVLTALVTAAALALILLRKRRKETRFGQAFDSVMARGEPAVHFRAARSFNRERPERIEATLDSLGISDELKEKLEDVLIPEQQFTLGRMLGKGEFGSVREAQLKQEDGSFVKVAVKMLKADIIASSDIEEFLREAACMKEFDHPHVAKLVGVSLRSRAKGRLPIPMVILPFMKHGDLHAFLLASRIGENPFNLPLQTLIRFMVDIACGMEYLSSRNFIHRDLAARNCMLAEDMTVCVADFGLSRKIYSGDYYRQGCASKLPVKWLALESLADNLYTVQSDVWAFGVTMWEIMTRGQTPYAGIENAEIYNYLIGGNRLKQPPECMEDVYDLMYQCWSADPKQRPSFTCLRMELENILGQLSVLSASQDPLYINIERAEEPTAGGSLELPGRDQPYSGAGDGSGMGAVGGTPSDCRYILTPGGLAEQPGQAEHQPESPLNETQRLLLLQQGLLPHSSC

[2] = molecular target: Tyrosine-protein kinase Yes (Homo sapiens) (UniProt P07947); details: at 0.1 µM
[3] = molecular target: Tyrosine-protein kinase Yes (Homo sapiens) (UniProt P07947); details: at 1 µM
[4] = molecular target: T2, Tyrosine-protein kinase ZAP-70 (Homo sapiens) (UniProt P43403); details: at 0.1 µM
T2 sequence (whole entry): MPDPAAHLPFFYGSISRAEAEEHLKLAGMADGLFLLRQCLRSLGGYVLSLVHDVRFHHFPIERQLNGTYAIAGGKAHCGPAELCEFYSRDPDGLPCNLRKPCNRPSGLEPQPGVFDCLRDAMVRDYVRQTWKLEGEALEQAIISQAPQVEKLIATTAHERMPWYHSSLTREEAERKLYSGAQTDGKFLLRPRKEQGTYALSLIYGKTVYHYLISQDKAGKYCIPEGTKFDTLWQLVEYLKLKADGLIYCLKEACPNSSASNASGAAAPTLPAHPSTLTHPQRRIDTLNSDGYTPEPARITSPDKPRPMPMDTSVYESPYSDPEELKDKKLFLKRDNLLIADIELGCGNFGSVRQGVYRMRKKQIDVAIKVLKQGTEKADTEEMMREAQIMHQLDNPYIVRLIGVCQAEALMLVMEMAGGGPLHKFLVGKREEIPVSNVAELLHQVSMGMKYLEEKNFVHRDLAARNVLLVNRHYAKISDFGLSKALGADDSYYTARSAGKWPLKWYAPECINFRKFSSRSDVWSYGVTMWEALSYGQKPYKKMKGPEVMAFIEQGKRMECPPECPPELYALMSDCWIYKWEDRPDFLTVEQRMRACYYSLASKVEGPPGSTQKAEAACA

[5] = molecular target: T2, Tyrosine-protein kinase ZAP-70 (Homo sapiens); details: at 1 µM
[6] = molecular target: Serine/threonine-protein kinase B-raf (Homo sapiens) (UniProt P15056); details: at 0.1 µM
[7] = molecular target: Serine/threonine-protein kinase B-raf (Homo sapiens) (UniProt P15056); details: at 1 µM
[8] = tested on: Serine/threonine-protein kinase B-raf (Homo sapiens), P15056 [V600E]; details: at 0.1 µM
[9] = tested on: Serine/threonine-protein kinase B-raf (Homo sapiens), P15056 [V600E]; details: at 1 µM
[10] = molecular target: RAF proto-oncogene serine/threonine-protein kinase (Homo sapiens) (UniProt P04049); details: at 0.1 µM
[11] = molecular target: RAF proto-oncogene serine/threonine-protein kinase (Homo sapiens) (UniProt P04049); details: at 1 µM
[12] = molecular target: T3, Interleukin-1 receptor-associated kinase 4 (Homo sapiens) (UniProt Q9NWZ3); details: at 0.1 µM
T3 sequence (whole entry): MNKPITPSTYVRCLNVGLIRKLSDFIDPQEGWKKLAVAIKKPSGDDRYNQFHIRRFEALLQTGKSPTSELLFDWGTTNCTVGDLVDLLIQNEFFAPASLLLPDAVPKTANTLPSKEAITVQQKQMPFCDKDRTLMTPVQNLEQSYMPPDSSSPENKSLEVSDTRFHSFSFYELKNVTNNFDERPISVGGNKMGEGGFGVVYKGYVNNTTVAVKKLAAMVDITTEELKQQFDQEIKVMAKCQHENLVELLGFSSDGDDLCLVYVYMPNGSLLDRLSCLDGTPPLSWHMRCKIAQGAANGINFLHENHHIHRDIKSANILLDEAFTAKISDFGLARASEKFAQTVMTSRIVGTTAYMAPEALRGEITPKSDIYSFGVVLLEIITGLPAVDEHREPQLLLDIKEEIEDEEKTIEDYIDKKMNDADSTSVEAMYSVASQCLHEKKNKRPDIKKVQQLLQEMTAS

[13] = molecular target: T3, Interleukin-1 receptor-associated kinase 4 (Homo sapiens); details: at 1 µM
[14] = molecular target: Leucine-rich repeat serine/threonine-protein kinase 2 (Homo sapiens) (UniProt Q5S007); details: at 0.1 µM
[15] = molecular target: Leucine-rich repeat serine/threonine-protein kinase 2 (Homo sapiens) (UniProt Q5S007); details: at 1 µM
[16] = tested on: Leucine-rich repeat serine/threonine-protein kinase 2 (Homo sapiens), Q5S007 [G2019S]; details: at 0.1 µM
[17] = tested on: Leucine-rich repeat serine/threonine-protein kinase 2 (Homo sapiens), Q5S007 [G2019S]; details: at 1 µM

Chain of Tyrosine-protein kinase Yes (Homo sapiens) (P07947 2-543 limits assumed): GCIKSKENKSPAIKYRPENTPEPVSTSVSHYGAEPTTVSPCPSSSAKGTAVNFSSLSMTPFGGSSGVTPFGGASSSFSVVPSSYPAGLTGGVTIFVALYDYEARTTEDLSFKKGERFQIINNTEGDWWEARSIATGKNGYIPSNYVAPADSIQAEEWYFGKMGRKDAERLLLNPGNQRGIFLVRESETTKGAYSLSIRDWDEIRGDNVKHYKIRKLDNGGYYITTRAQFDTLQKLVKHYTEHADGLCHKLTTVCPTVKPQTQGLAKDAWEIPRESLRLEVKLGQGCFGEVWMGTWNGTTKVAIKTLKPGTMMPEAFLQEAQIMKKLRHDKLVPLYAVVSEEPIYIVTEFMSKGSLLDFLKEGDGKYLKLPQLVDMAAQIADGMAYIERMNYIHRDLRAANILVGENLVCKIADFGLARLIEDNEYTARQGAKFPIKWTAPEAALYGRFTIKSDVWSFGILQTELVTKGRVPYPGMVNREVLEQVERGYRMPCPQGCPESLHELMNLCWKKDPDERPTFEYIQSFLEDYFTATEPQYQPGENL
Chain of RAF proto-oncogene serine/threonine-protein kinase (Homo sapiens) (P04049 whole entry): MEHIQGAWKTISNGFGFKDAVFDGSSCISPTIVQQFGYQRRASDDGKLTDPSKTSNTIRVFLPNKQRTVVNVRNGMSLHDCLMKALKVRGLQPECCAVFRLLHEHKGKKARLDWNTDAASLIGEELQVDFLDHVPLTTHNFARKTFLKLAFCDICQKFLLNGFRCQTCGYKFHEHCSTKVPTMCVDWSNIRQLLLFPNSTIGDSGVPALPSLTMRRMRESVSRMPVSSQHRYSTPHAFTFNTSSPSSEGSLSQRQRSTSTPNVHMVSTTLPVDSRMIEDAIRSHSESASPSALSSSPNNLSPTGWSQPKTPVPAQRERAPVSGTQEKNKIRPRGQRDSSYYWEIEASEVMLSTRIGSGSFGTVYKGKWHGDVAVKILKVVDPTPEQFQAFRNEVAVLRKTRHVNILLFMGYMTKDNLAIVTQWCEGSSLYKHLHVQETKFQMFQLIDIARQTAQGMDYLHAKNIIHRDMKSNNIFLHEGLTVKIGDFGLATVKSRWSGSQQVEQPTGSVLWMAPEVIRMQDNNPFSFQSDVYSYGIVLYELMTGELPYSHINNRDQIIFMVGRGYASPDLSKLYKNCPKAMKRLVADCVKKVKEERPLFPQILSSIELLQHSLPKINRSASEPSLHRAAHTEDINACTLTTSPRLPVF
Chain of Serine/threonine-protein kinase B-raf (Homo sapiens), P15056 [V600E] (P15056 whole entry V600E): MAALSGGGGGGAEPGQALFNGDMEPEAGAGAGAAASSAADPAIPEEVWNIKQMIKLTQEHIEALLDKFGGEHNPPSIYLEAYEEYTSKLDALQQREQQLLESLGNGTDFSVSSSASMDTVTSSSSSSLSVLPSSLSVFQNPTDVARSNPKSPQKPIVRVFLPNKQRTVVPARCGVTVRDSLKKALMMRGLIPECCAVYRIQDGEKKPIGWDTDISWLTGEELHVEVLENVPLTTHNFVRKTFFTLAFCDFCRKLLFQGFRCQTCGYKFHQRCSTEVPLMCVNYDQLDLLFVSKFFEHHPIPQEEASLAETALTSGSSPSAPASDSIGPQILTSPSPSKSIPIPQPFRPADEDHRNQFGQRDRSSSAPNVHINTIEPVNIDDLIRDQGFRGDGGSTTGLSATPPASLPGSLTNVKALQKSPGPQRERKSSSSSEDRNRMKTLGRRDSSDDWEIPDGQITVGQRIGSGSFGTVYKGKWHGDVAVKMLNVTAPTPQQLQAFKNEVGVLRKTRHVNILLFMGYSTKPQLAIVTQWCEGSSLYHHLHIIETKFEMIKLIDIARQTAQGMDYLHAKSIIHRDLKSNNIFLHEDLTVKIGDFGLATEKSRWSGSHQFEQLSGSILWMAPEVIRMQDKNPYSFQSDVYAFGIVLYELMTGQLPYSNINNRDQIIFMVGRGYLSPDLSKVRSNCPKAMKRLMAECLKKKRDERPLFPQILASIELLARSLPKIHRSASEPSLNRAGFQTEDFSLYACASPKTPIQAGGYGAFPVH
Chain of Leucine-rich repeat serine/threonine-protein kinase 2 (Homo sapiens) (Q5S007 whole entry): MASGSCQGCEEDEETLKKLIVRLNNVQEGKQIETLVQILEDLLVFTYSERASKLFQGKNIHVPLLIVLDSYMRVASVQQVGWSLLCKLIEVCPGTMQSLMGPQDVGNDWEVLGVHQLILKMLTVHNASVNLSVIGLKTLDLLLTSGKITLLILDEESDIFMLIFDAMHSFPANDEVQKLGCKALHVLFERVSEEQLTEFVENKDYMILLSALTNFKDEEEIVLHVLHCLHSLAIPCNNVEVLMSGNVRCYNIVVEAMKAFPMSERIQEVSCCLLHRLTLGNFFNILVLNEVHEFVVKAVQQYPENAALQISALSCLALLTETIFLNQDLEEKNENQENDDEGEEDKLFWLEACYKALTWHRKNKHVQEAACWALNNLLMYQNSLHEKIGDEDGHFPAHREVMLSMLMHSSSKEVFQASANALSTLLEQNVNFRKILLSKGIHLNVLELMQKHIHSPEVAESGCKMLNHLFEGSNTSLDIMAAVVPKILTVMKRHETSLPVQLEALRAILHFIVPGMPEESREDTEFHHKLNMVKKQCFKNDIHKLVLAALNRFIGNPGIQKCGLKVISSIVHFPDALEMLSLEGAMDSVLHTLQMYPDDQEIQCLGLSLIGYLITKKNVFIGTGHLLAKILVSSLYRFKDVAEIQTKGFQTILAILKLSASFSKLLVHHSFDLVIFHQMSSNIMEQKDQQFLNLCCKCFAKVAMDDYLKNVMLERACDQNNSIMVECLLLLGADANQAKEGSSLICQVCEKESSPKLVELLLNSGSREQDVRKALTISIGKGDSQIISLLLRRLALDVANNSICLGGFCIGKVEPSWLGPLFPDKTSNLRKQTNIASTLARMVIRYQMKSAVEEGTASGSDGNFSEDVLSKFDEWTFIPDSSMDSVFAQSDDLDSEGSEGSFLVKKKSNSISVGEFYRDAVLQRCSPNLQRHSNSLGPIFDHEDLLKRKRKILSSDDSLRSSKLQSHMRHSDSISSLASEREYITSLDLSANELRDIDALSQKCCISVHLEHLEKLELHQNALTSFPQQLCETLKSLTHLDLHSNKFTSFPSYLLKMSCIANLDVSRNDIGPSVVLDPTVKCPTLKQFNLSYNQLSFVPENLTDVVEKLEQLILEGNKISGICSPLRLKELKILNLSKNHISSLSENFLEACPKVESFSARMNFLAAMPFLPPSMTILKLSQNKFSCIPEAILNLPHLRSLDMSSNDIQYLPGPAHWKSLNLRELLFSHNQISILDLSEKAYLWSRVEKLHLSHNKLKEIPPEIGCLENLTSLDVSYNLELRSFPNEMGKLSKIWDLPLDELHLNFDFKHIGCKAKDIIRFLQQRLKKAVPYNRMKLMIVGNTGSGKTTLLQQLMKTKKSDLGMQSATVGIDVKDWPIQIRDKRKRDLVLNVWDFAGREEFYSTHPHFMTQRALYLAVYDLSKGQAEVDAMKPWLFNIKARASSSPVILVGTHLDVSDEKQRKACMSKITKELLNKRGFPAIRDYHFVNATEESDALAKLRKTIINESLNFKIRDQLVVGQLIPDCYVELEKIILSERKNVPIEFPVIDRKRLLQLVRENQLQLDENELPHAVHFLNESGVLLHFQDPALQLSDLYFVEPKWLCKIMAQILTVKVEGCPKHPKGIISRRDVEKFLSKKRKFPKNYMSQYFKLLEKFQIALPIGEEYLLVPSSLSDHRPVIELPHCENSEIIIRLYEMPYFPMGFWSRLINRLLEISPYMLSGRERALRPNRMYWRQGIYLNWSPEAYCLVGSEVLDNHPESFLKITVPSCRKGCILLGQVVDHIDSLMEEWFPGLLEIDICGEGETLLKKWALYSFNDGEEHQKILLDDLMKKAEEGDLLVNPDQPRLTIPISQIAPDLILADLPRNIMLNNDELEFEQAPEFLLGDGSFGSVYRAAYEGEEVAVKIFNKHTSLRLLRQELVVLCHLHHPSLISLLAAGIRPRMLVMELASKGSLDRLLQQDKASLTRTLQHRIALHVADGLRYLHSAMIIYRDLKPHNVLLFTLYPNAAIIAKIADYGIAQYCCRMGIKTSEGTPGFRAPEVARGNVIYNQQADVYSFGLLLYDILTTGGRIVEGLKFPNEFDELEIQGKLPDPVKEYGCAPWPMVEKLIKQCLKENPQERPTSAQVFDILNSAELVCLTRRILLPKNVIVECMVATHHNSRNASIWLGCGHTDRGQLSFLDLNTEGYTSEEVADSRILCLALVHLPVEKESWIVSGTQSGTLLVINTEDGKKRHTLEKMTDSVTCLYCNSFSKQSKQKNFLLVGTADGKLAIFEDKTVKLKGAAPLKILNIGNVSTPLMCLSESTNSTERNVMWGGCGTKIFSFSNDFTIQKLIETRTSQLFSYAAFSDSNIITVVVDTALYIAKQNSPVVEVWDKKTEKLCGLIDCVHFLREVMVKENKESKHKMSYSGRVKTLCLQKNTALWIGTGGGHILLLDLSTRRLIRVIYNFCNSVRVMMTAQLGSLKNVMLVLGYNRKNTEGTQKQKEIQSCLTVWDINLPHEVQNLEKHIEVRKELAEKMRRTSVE
Chain of Leucine-rich repeat serine/threonine-protein kinase 2 (Homo sapiens), Q5S007 [G2019S] (Q5S007 whole entry G2019S): as the sequence (Q5S007 whole entry) above, with G2019S counted along it
Chain of Serine/threonine-protein kinase B-raf (Homo sapiens) (P15056 whole entry): as the sequence (P15056 whole entry V600E) above, with E600V counted along it

Compound	inhibition [1]	inhibition [2]	inhibition [3]	inhibition [4]	inhibition [5]	inhibition [6]	inhibition [7]	inhibition [8]	inhibition [9]	inhibition [10]	inhibition [11]	inhibition [12]	inhibition [13]	inhibition [14]	inhibition [15]	inhibition [16]	inhibition [17]
OCCCNc1nccc(-c2c(-c3ccc(F)cc3)nn3cc(C(F)(F)F)ccc23)n1	1.03%	1.78%	1.85%	2.54%	-1.3%	3.71%	11.6%	2.84%	9.93%	0.53%	-7.33%	-1.58%	1.48%	5.02%	7.46%	2.62%	7.85%
FC(F)(F)CNc1nccc(-c2cnn3ncccc23)n1	2.17%	1.28%	1.55%	0.71%	1.8%	4.03%	3.85%	3.08%	2.52%	-1.22%	-1%	0.77%	1.21%	3.07%	8.2%	5.03%	9.11%
Nc1nonc1-c1nc2cnccc2n1C1CC1	4.53% and 2.7%	-0.59% and 1.1%	1.1% and 2.73%	0.56% and -1.17%	3.98% and -1.48%	5.09% and 3.82%	9.07% and 5.15%	4.37% and 3.69%	8.28% and 5.87%	6.05% and 2.66%	5.43% and 2.92%	-0.18% and 2.38%	2.91% and 1.65%	8.81% and 0.08%	15.4% and 10.4%	13.3% and 5.33%	44.6% and 35%
CS(=O)(=O)Nc1ccc(-c2cc(-c3ccccc3)cc(C(N)=O)c2N)cc1	0.42%	0.79%	4.67%	-2.43%	-3.4%	2.34%	3.97%	2.93%	3.58%	-0.86%	-4.37%	0.55%	1.37%	1.64%	4.15%	3.87%	5.66%
COc1cc(Nc2ncc(-c3ccccc3)o2)cc(OC)c1	8.91%	5.8%	39.5%	2.8%	1.02%	7.08%	6.68%	5.31%	3.47%	0.47%	-1.38%	2.03%	2.83%	0.94%	6.82%	2.33%	12.5%
COc1cc2c(cc1Nc1nc(Nc3cccc(F)c3C(N)=O)c3cc[nH]c3n1)N(C(=O)CN1CCN(C(C)C)CC1)CC2	0.01%	1.54%	1.04%	2.59%	3.22%	2.3%	7.9%	2.2%	4.6%	0.97%	-4.19%	-0.19%	-0.43%	25.8%	76.8%	41.5%	59.8%
Cc1cc(O)cc(C)c1/C=C/c1cncc(C(N)=O)c1	6.32%	6.53%	32.2%	2.11%	2.46%	4.77%	11.2%	3.8%	8.78%	-1.23%	5.31%	-1.86%	0.71%	1.8%	6.26%	3.18%	13.3%
Cc1c2ccc(N(C)c3ccnc(Nc4cccc(S(N)(=O)=O)c4)n3)cc2nn1C	16.1%	14.9%	62.8%	0.81%	11.5%	9.33%	9.79%	8.28%	12.5%	-1.01%	41%	4.14%	3.25%	0.45%	9.99%	1.58%	12.6%
